# Assay outcomes: PubChem BioAssay, several laboratories
# A3G deaminase: APOBEC3G (human) deaminase inhibition; 0.28% of 330,000 active; AID 493012; inhibition, % at 20 µM; recombinant A3G, ssDNA deamination FAM/TAMRA fluorescence; Q9HC16;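 active = inhibition of at least 40% at 20 µM, with no more than 30% in the related APOBEC3A deaminase screen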;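 also: plate controls were DMSO wells with A3G for no effect and wells lacking A3G enzyme for full effect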
# Target sequence (Q9HC16 whole entry, looked up): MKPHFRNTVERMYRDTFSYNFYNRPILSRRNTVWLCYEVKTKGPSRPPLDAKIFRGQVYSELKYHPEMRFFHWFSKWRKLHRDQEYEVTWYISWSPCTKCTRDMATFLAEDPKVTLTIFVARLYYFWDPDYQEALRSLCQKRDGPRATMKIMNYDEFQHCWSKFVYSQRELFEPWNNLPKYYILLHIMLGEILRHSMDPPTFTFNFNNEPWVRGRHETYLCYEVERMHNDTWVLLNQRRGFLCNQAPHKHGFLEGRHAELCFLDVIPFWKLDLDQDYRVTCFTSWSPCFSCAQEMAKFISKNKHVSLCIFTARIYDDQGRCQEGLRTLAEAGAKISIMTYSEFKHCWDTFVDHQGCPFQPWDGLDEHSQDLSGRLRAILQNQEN
# ADAM10 inh: ADAM10 inhibition, QFRET primary screen; inhibition, % at 7 µM; O14672; 0.62% of 370,000 active; recombinant ADAM10, EDANS/DABCYL FRET peptide cleavage, 3 h;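 active = inhibition above a per-campaign cutoff equal to the mean of compounds falling between control-based bounds plus 3 SD, cut at about 20% in these data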;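 also: 0% = DMSO wells while the 100% control is not disclosed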
# ADAM17 inh: inhibitors of human ADAM17; 0.83% of 370,000 active; recombinant ADAM17, EDANS/DABCYL FRET peptide cleavage; inhibition, % at 6.95 µM; P78536;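 active = inhibition above the mean of compounds lying between control limits plus 3 SD, set per campaign, cut at about 8.5% in these data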;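 also: 0% = DMSO-only wells as the low control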
# NRP1-CendR mod: modulators of CendR peptide binding to human neuropilin-1. AID 602438. 0.85% of 360,000 active. FAM-RPARPAR peptide binding to NRP-1, fluorescence polarization. O14786. inhibition, % at 25 µM;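 active = inhibition or corrected inhibition above about 18%, plus a signal ratio from 0.5 to 1.5, limit read from the data, passing the limit was not always enough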
# APOBEC3A inh: blocks human APOBEC3A ssDNA deamination | P31941 | recombinant A3A, FAM/TAMRA ssDNA deamination fluorescence | inhibition, % at 20 µM | 0.41% of 330,000 active | AID 493011;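 active = at least 40% inhibition at 20 µM here, with at most 30% in a related deaminase screen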;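 also: plate controls were A3A with DMSO for no effect and wells lacking A3A enzyme for full effect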
# Target sequence (P31941 whole entry, looked up): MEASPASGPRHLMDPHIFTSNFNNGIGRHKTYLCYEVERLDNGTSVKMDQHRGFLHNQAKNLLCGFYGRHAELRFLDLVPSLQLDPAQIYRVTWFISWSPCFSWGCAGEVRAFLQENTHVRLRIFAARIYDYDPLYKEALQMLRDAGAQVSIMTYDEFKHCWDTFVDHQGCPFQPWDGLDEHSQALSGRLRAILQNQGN
# ADAM10 confirm: human ADAM10 inhibition, confirmation | shares compounds with ADAM10 inh | ADAM10 QFRET peptide cleavage, EDANS fluorescence | inhibition, % at 6.95 µM | 1% of 2,100 active | AID 743208;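 active = inhibition above about 20% chosen separately for each screening run, limit read from the data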;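 also: 0% = DMSO wells and 100% = marimastat wells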
# ADAM17 counter: inhibits human ADAM17 in ADAM10 exosite counter-screen; 0.5% of 2,100 active; ADAM17 QFRET peptide cleavage, EDANS fluorescence; shares compounds with ADAM10 inh; inhibition, % at 6.95 µM;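 active = mean triplicate inhibition above the solvent-only control wells' mean plus 3 SD, cut at about 12% in these data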;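 also: 0% = DMSO wells and 100% = marimastat wells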
# ADAM10 counter: counter-screen for ADAM17 exosite inhibitors: inhibitors of human ADAM10. shares compounds with ADAM17 inh. recombinant ADAM10, EDANS/DABCYL FRET peptide cleavage, 3 h. inhibition, % at 6.95 µM. 47% of 2,900 active;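 active = mean inhibition over the triplicate runs exceeds the activity threshold set in the earlier primary screen, cut at about 20% in these data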;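 also: 0% = DMSO wells and 100% = marimastat wells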
# ADAM17 confirm: human ADAM17 inhibition, confirmation; AID 743257; inhibition, % at 6.95 µM; shares compounds with ADAM17 inh; recombinant ADAM17, EDANS/DABCYL QFRET peptide cleavage; 65% of 2,900 active;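 active = mean inhibition across replicates above the hit cutoff set in the primary screen, cut at about 8.5% in these data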;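 also: 0% = DMSO wells and 100% = marimastat wells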
# * hit, by the source's call; . = not tested or not shown. An excerpt weighted towards active compounds, which were near 2.4% of everything screened.
SMILES,A3G deaminase,ADAM10 inh,ADAM17 inh,NRP1-CendR mod,APOBEC3A inh,ADAM10 confirm,ADAM17 counter,ADAM10 counter,ADAM17 confirm
COc1ccc(C(=O)Nc2ccc(Cl)c(S(=O)(=O)Nc3ccccc3OC)c2)cc1,-5,21*,13*,-7,0,4,2,40*,23*
Cc1cc(C)cc(NS(=O)(=O)c2ccc3[nH]cc(C(=O)N4CCc5ccccc54)c(=O)c3c2)c1,-2,12,6,-9,3,.,.,.,.
CCN(C[C@H]1N[C@@](C)(C(=O)OC)[C@H]2C(=O)N(Cc3ccccc3)C(=O)[C@@H]12)S(=O)(=O)c1ccc(F)cc1,-8,-5,4,-10,-3,.,.,.,.
O=C(O)C1CCCN1C(=O)c1cccc(Cl)c1 (centres undefined),.,-1,-3,.,.,.,.,.,.
CC(C)C[C@H](NC(=O)c1nc[nH]c1C(=O)NCC(=O)OCc1ccccc1)C(=O)OC(C)(C)C,-10,23*,8.9*,2,4,5,1,33*,16*
OC(c1ccccc1)(c1nc(-c2ccccc2)cs1)C(F)(F)F (centres undefined),.,23*,8.8*,-5,.,8,2,33*,17*
CCOC(=O)c1c(NC(=O)/C=C/C(=O)O)sc(C)c1-c1ccc(Cl)cc1,-11,13,1,-87,0,.,.,.,.
O=S1(=O)N[C@@H](Cc2ccccc2)COc2cccc(N3CCCCC3)c21,.,-2,2,.,.,.,.,.,.
CCOC(=O)[C@]12CCCC3=C1N(CCC3)C(=O)[C@@H](CC(=O)N1CCOCC1)C2,.,-4,-3,.,.,.,.,.,.
CCOc1cc(C(c2c(C)[nH][nH]c2=O)c2c(C)[nH][nH]c2=O)ccc1OCc1ccc([N+](=O)[O-])cc1,-6,10,1,2,-3,.,.,.,.
CC(O)(c1cccc(F)c1)c1nc(-c2cccc(F)c2)cs1 (centres undefined),.,2,5,8,.,.,.,.,.
COc1ccccc1NS(=O)(=O)c1cc(NC(=O)c2cc(F)c(F)c(F)c2F)ccc1N1CCOCC1,-9,22*,8.8*,9,-2,11,3,43*,28*
COC(=O)c1ccc(Cl)c(NC(=O)CN(c2ccc(OC)cc2)S(=O)(=O)c2ccccc2)c1,1,35*,18*,-10,0,4,1,26*,16*
CC(C)C[C@H](NC(=O)c1nc[nH]c1C(=O)NCC(=O)OC(C)(C)C)C(=O)OC(C)(C)C,-9,26*,13*,6,-2,1,0,30*,15*
Cc1ccc(S(=O)(=O)N/N=C/c2ccc(OS(=O)(=O)c3ccc(C)c([N+](=O)[O-])c3)cc2)cc1,-3,26*,12*,-5,-3,8,2,36*,20*
CCN(c1ccc(NS(=O)(=O)c2cc(Cl)ccc2Cl)cc1)C(C)C,-8,24*,11*,1,2,2,1,13,10.0*
CC(C)NC(=O)c1cc(C2CCCCN2S(=O)(=O)c2ccc(C#N)cc2)on1 (centres undefined),.,-8,-6,0,.,.,.,.,.
C=C(C)COc1ccc(-c2[nH]ncc2-c2ccccc2)c(O)c1,-9,24*,11*,25*,1,7,3,34*,17*
CC1CCN(C(=O)c2ncn3c2C(=O)NC[C@@H]3C)CC1,.,-12,-2,.,.,.,.,.,.
COc1ccc(N(CC(=O)Nc2cc(C)cc(C)c2)S(=O)(=O)c2ccccc2[N+](=O)[O-])c(OC)c1,-15,13,7,-1,8,.,.,.,.
O=c1[nH]c(-c2ccccc2)cn1C1CCN(Cc2ccc(-c3nc4ccc(Br)cc4nc3-c3ccccc3)cc2)CC1,.,11,7,.,.,.,.,.,.
CN(c1ccccc1)S(=O)(=O)c1cccc(NC(=O)CSc2ncc(C(F)(F)F)cc2Cl)c1,0,20*,10.0*,4,2,10,4,26*,10*
CCCCOc1ccc(C(=O)NC2CCCCN(C(C)C)C2=O)cc1 (centres undefined),.,-12,-2,.,.,.,.,.,.
C[C@@H]1CN([C@@H](C)CO)C(=O)Cc2cc(NC(=O)Nc3ccc(C(F)(F)F)cc3)ccc2O[C@@H]1CN(C)S(=O)(=O)c1ccc(Cl)cc1,-3,35*,15*,-1,1,9,3,51*,27*
COc1ccc(N=C2SC(CC(=O)Nc3ccccc3)C(=O)N2Cc2ccco2)cc1 (centres undefined),-5,28*,9.3*,-5,0,6,0,20*,14*
SMILES,A3G deaminase,ADAM10 inh,ADAM17 inh,NRP1-CendR mod,APOBEC3A inh,ADAM10 confirm,ADAM17 counter,ADAM10 counter,ADAM17 confirm
O=C1NC2(CCCCC2)N=C1c1ccc(F)cc1,3,-5,-8,22,4,.,.,.,.
CCCCCCn1c(=O)n2n(c1=O)C[C@]1(OC(=O)NCc3ccccc3F)CN(S(=O)(=O)c3ccc(C)cc3)C[C@]1(O)C2,.,37*,14*,-7,.,4,2,33*,16*
CC(O)(c1ccc(F)c(F)c1)c1nc(-c2cnc3ccccc3c2)cs1 (centres undefined),.,0,5,-10,.,.,.,.,.
CC(OC(=O)c1cccc(S(=O)(=O)Nc2cccc(C(F)(F)F)c2)c1)C(=O)Nc1ccc2c(c1)OCCO2 (centres undefined),-2,28*,9.2*,31*,1,5,1,28*,14*
O=C(Nc1cccc(F)c1)c1cc(S(=O)(=O)NCCC2=CCCCC2)ccc1F,-4,24*,9.1*,-2,-2,8,2,22*,14*
O=C(NCc1ccc2c(c1)OCO2)c1ccc(Cl)c(S(=O)(=O)NCc2ccccc2)c1,-2,1,0,0,-1,.,.,.,.
CCCCCCCC/C=C\CCCCCCCC(=O)NCCc1ccc(O)c(O)c1,-2,28*,13*,-4,3,5,3,26*,17*
CCN1C[C@@H]2[C@@H]3C(=O)N(Cc4ccccc4)C(=O)[C@@H]3[C@](CC)(C1=O)N2C(=O)c1ccc(Cl)cc1,.,1,-3,.,.,.,.,.,.
